Laboratory results: PubChem BioAssay (EPA / NIEHS)
Values joined by “and” are separate entries in the source; they are usually repeats but may differ in a detail not shown here. Equal values may be shown once. Results filed as inconclusive are left out. Some compounds were tested as several samples or in several runs, with calls that do not always agree. Active and inactive are the calls of the source. Rule for the calls, unless noted: active = hit-call score of the fitted dose curve at least 0.9, where 1 is the maximum; inactive = score below 0.9.

Assays:
[1] = target: Nuclear respiratory factor 1 (Homo sapiens) (UniProt Q16656); assay: ATG_NRF1_CIS: Attagene CIS-FACTORIAL HepG2 Assay for human Nuclear Respiratory Factor 1 (NRF1) Orphan Gene (AID 2282987); conditions: HepG2 NRF1 cis-element reporter, Attagene multiplex; actives raise or lower the signal
How it was run: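 HepG2 cells transiently transfected with multiple cis-regulated reporter units, exposed 24 h. Reporter mRNAs measured by RT-PCR, fluorescent labelling, HpaI digestion and capillary electrophoresis; bidirectional fitting against DMSO.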

[2] = ATG_NFI_CIS: Attagene CIS-FACTORIAL HepG2 Assay for human Nuclear Factor I (NFI) (AID 2282989); conditions: HepG2 cis-regulatory reporter, NFI response element transcription; actives raise or lower the signal
How it was run: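 Read-out: reporter mRNA via RT-PCR plus capillary electrophoresis with fluorescence detection. Transiently transfected HepG2 (endogenous TF activity on cis promoters), 24 h compound exposure; gain or loss of signal fitted against DMSO.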

[3] = target: Myc proto-oncogene protein (Homo sapiens) (UniProt P01106); assay: ATG_Myc_CIS: Attagene CIS-FACTORIAL HepG2 Assay for human Myelocytomatosis (Myc) Proto-Oncogene Transcription Factor (AID 2282990); conditions: HepG2, Attagene cis-reporter transcription factor activity; actives raise or lower the signal
How it was run: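 Cells of the HepG2 human liver line bear multiple cis-driven reporter transcription units. Reporter mRNA after 24 h exposure is reverse-transcribed, amplified, labelled and resolved by capillary electrophoresis, with gain- or loss-of-signal fitting relative to DMSO.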

[4] = ATG_NF_kB_CIS: Attagene CIS-FACTORIAL HepG2 Assay for human Nuclear Factor Kappa B (NF-kB) (AID 2282991); conditions: HepG2 Attagene cis-factorial NF-kB reporter mRNA; actives raise or lower the signal
How it was run: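 HepG2 cells transfected with cis-promoter-driven reporter units, so endogenous transcription factor activity is measured. Reporter mRNA quantified 24 h after dosing by RT-PCR and capillary electrophoresis, with bidirectional fitting against DMSO.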

[5] = ATG_NRF2_ARE_CIS: Attagene CIS-FACTORIAL HepG2 Assay for human Nuclear Factor Erythroid 2 Related Factor 2 (NFR2) response to Antioxidant Response Elements (ARE) (AID 2282992); conditions: HepG2 Attagene ARE/NRF2 reporter, transcription factor activity; actives raise or lower the signal;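 for AC50: reporter mRNA level measured by RT-PCR and capillary electrophoresis fluorescence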
How it was run: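 Readout: reporter mRNA quantified by RT-PCR plus FAM-labelled primer extension, HpaI digestion and capillary electrophoresis, 24 h after dosing transfected HepG2 cells. Gain or loss of signal is fitted bidirectionally against DMSO baseline.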

[6] = ATG_Oct_MLP_CIS: Attagene CIS-FACTORIAL HepG2 Assay for human Octamer-Binding Transcription Factor (Oct) (AID 2282993); conditions: HepG2 Attagene cis-factorial Oct reporter, mRNA; actives raise or lower the signal
How it was run: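 Read-out: reporter mRNA via RT-PCR plus capillary electrophoresis of 6-FAM-labelled fragments. Transiently transfected HepG2, 24 h exposure, endogenous TF activity on cis elements. Gain or loss of signal fitted relative to DMSO.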

[7] = BSK_3C_TissueFactor: BioMAP Diversity Plus: 3C Assay for Tissue Factor Biomarker Activity (AID 2282997); conditions: BioMAP 3C HUVEC, tissue factor biomarker readout; actives raise or lower the signal
How it was run: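 In this endothelial system, HUVEC are treated for 24 h and Tissue Factor is assessed by ELISA, normalised to DMSO.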

[8] = BSK_3C_uPAR: BioMAP Diversity Plus: 3C Assay for Urokinase-type plasminogen activator receptor (uPAR) Biomarker Activity (AID 2282998); conditions: BioMAP 3C HUVEC, uPAR biomarker ELISA; actives raise or lower the signal
How it was run: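 HUVEC primary cells; 24 h post-dose; uPAR by ELISA; gain or loss of signal fitted bidirectionally vs DMSO baseline.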

[9] = BSK_3C_VCAM1: BioMAP Diversity Plus: 3C Assay for Vascular cell adhesion molecule 1 (VCAM1) Biomarker Activity (AID 2282999); conditions: BioMAP 3C HUVEC, VCAM1 ELISA, cytokine-stimulated; actives raise or lower the signal
How it was run: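 Activity fitted in both directions relative to DMSO, with ELISA measurement of the surface marker on primary HUVEC (3C) at 24 h post-treatment; parallel SRB staining (0.1% SRB, TCA-fixed, 560 nm) flagged overt cytotoxicity.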

[10] = BSK_4H_Eotaxin3: BioMAP Diversity Plus: 4H Assay for Eotaxin 3 Biomarker Activity (AID 2283000); conditions: primary human endothelial cells (HUVEC); actives raise or lower the signal
How it was run: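 ELISA quantitation of CCL26 (Eotaxin-3) protein from chemically dosed human vascular endothelial cells at 24 h; increases and decreases both scored relative to DMSO-treated baseline.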

[11] = target: human Peroxisome Proliferator-activated Receptor delta (PPARd), PPARD (gene 5467) (UniProt Q03181); assay: ATG_PPARd_TRANS: Attagene TRANS-FACTORIAL HepG2 Assay for human Peroxisome Proliferator-activated Receptor delta (PPARd) (AID 2283002; active = hit-call score of the fitted dose curve at least 0.9, where 1 is the maximum)
How it was run: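 Cell-based TRANS reporter: HepG2, transient MRTU transfection, 24 h exposure. Readout = reporter mRNA (RT-PCR/CE, 6-FAM). Gain-of-signal fit vs DMSO control.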

[12] = read-out: Intercellular Adhesion Molecule 1 (ICAM1), ICAM1 (gene 3383); assay: BSK_3C_ICAM1: BioMAP Diversity Plus: 3C Assay for Intercellular Adhesion Molecule 1 (ICAM1) Biomarker Activity (AID 2283003); conditions: primary human endothelial cells (HUVEC); actives raise or lower the signal
How it was run: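 ELISA read-out of ICAM-1; HUVEC (primary human), 3C system, 24 h post-dosing; bidirectional fit vs DMSO baseline.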

[13] = target: human Retinoic Acid Receptor beta (RARb), RARB (gene 5915) (UniProt P10826); assay: ATG_RARb_TRANS: Attagene TRANS-FACTORIAL HepG2 Assay for human Retinoic Acid Receptor beta (AID 2283004; active = hit-call score of the fitted dose curve at least 0.9, where 1 is the maximum)
How it was run: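 Fluorescent capillary-electrophoresis detection of GAL4-UAS reporter mRNA defines the endpoint, with induction over DMSO-treated wells scored as activity. Transiently transfected human hepatoma HepG2 cells expressing exogenous NR–Gal4 proteins are exposed to test chemicals for 24 h.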

[14] = target: Retinoic acid receptor alpha (Homo sapiens) (UniProt P10276); assay: ATG_RARa_TRANS: Attagene TRANS-FACTORIAL HepG2 Assay for human Retinoic Acid Receptor alpha (RARa) (AID 2283005; active = hit-call score of the fitted dose curve at least 0.9, where 1 is the maximum)
How it was run: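 Reporter transcripts, measured by RT-PCR with fluorescent labeling and capillary electrophoresis after 24 h dosing, reflect activity of an exogenous human RARa–GAL4 fusion in transiently transfected HepG2. Fitted for increase relative to DMSO.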

[15] = BSK_3C_Proliferation: Cell Proliferation Assessment in the BioMAP Diversity Plus: 3C Assay (AID 2283006); conditions: primary human endothelial cells (HUVEC);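 for AC50: potency may reflect either rise or fall in cell number versus DMSO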
How it was run: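 HUVEC, sub-confluent; 48 h chemical exposure; 10% TCA fix, 0.1% SRB stain, A560 total protein. Gain or loss of signal fitted both directions vs DMSO control.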

[16] = target: Nuclear receptor subfamily 1 group I member 2 (Homo sapiens) (UniProt O75469); assay: ATG_PXR_TRANS: Attagene TRANS-FACTORIAL HepG2 Assay for human Pregnane X Receptor (PXR) (AID 2283008; active = hit-call score of the fitted dose curve at least 0.9, where 1 is the maximum)
How it was run: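 Trans-factorial format: exogenous NR-Gal4 fusion activity, not endogenous factor, in transfected human HepG2 liver cells. After 24 h dosing, RNA isolated, reverse-transcribed, amplified and resolved by capillary electrophoresis; induction scored versus DMSO.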

[17] = target: human RAR-related Orphan Receptor beta (RORb), RORB (gene 6096) (UniProt Q92753); assay: ATG_RORb_TRANS: Attagene TRANS-FACTORIAL HepG2 Assay for human RAR-related Orphan Receptor beta (RORb) (AID 2283010; active = hit-call score of the fitted dose curve at least 0.9, where 1 is the maximum)
How it was run: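 HepG2, transient MRTU transfection (GAL4-UAS reporters, exogenous NR-Gal4 chimeras); 24 h compound exposure; total RNA → RT-PCR → 6-FAM primer extension → HpaI digest → CE fluorescence. Positive direction vs DMSO baseline.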

[18] = target: Cellular tumor antigen p53 (Homo sapiens) (UniProt P04637); assay: ATG_p53_CIS: Attagene CIS-FACTORIAL HepG2 Assay for human p53 Transcription Factor (AID 2282994); conditions: HepG2 p53 cis-element reporter, Attagene mRNA; actives raise or lower the signal
How it was run: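 Read-out: reporter mRNA by RT-PCR plus capillary electrophoresis with fluorescence detection. Human HepG2 liver cells carried transfected multi-reporter cis-element constructs, dosed 24 h. Gain or loss of signal fitted bidirectionally against DMSO control.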

[19] = target: human Peroxisome Proliferator-activated Receptor alpha (PPARa), PPARA (gene 5465) (UniProt Q07869); assay: ATG_PPARa_TRANS: Attagene TRANS-FACTORIAL HepG2 Assay for human Peroxisome Proliferator-activated Receptor alpha (PPARa) (AID 2283001; active = hit-call score of the fitted dose curve at least 0.9, where 1 is the maximum;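 for AC50: potency for gain of reporter signal over DMSO so agonist or activator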)
How it was run: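 Transfected HepG2 cells treated with test chemical for 24 h. RNA isolated, reverse-transcribed with oligo(dT), PCR-amplified, FAM-labelled and HpaI-digested. Fragments sized by capillary electrophoresis; gain-of-signal fit relative to DMSO.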

[20] = target: Peroxisome proliferator-activated receptor gamma (Homo sapiens) (UniProt P37231); assay: ATG_PPARg_TRANS: Attagene TRANS-FACTORIAL HepG2 Assay for human Peroxisome Proliferator-activated Receptor-gamma (PPARg) (AID 2283007; active = hit-call score of the fitted dose curve at least 0.9, where 1 is the maximum)
How it was run: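 HepG2 cells are transiently transfected with GAL4-UAS reporter units driven by chimeric NR-Gal4 fusions and dosed for 24 h. Reporter mRNA is quantified by RT-PCR, 6-FAM labelling, HpaI digestion and capillary electrophoresis. Induction is scored against DMSO.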

Measured: AC50

Sequence of Myc proto-oncogene protein (Homo sapiens) (P01106 whole entry, looked up): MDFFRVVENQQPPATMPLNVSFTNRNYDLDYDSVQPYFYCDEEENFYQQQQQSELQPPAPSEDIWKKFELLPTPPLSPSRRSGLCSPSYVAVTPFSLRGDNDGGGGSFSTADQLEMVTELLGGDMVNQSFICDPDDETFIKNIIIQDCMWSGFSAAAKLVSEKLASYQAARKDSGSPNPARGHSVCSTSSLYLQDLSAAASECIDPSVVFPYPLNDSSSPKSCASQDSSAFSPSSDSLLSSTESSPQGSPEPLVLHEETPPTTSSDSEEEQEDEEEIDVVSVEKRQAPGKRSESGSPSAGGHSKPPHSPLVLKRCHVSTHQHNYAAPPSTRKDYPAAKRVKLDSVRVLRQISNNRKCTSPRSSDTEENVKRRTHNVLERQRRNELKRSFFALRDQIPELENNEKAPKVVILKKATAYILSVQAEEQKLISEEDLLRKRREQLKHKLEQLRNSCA
Sequence of human RAR-related Orphan Receptor beta (RORb), RORB (gene 6096) (Q92753 whole entry, looked up, the tested form may be a part): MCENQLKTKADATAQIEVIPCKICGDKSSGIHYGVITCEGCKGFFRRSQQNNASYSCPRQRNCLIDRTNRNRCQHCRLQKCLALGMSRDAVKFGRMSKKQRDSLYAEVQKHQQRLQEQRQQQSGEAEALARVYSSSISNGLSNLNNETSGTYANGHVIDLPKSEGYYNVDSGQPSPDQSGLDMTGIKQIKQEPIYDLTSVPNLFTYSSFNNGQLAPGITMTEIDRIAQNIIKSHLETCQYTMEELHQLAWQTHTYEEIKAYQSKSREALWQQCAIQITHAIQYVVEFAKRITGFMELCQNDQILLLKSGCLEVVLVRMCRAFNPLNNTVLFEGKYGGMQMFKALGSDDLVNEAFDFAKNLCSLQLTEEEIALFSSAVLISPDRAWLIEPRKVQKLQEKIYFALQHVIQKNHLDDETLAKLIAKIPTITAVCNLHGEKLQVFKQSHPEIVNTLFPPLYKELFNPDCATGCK
Sequence of Retinoic acid receptor alpha (Homo sapiens) (P10276 whole entry, looked up, the tested form may be a part): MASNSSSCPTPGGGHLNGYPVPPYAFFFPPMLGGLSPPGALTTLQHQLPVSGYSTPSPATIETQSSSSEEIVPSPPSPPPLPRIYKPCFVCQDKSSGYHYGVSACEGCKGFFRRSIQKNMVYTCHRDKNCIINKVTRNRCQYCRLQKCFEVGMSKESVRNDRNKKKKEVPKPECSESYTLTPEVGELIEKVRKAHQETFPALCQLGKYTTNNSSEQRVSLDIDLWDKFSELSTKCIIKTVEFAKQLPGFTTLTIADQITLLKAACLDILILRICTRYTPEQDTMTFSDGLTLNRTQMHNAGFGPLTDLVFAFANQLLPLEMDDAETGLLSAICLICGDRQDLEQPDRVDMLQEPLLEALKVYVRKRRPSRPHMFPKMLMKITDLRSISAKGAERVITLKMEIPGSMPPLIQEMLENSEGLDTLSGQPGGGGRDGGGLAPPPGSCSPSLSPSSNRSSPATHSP
Sequence of human Peroxisome Proliferator-activated Receptor delta (PPARd), PPARD (gene 5467) (Q03181 whole entry, looked up): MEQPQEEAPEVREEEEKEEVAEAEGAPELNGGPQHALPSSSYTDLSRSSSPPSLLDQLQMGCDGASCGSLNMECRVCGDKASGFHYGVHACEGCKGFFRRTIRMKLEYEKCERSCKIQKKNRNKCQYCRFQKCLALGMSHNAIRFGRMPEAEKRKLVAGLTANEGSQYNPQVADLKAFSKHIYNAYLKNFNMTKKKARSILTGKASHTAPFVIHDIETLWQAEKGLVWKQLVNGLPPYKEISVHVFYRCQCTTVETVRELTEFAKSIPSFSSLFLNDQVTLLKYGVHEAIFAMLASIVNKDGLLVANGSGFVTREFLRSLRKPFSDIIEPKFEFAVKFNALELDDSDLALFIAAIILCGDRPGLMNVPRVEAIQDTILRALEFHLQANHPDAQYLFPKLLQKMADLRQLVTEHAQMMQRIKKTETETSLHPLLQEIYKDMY
Sequence of human Peroxisome Proliferator-activated Receptor alpha (PPARa), PPARA (gene 5465) (Q07869 whole entry, looked up, the tested form may be a part): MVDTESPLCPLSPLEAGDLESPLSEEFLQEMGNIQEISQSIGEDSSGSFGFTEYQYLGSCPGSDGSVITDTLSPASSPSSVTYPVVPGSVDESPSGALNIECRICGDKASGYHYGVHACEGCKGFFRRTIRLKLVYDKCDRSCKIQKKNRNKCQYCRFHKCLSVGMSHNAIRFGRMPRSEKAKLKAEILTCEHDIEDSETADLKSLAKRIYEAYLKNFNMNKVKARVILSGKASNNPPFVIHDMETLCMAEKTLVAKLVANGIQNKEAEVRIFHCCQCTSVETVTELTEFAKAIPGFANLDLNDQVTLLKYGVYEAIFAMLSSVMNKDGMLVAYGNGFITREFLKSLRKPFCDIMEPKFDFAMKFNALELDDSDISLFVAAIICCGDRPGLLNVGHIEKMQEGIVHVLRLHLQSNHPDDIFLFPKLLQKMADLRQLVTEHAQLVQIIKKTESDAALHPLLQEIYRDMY
Sequence of Nuclear receptor subfamily 1 group I member 2 (Homo sapiens) (O75469 whole entry, looked up, the tested form may be a part): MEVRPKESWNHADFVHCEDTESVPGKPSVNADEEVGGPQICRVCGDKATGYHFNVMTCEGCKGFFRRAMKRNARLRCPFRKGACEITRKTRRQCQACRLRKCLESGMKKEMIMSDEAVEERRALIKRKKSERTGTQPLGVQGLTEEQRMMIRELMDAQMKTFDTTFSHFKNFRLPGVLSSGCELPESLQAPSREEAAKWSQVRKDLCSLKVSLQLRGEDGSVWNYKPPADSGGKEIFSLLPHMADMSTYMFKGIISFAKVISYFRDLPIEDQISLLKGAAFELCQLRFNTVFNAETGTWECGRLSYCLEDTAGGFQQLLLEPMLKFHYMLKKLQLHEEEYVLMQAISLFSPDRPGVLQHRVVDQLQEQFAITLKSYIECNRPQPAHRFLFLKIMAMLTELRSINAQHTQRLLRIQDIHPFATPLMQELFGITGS
Sequence of human Retinoic Acid Receptor beta (RARb), RARB (gene 5915) (P10826 whole entry, looked up, the tested form may be a part): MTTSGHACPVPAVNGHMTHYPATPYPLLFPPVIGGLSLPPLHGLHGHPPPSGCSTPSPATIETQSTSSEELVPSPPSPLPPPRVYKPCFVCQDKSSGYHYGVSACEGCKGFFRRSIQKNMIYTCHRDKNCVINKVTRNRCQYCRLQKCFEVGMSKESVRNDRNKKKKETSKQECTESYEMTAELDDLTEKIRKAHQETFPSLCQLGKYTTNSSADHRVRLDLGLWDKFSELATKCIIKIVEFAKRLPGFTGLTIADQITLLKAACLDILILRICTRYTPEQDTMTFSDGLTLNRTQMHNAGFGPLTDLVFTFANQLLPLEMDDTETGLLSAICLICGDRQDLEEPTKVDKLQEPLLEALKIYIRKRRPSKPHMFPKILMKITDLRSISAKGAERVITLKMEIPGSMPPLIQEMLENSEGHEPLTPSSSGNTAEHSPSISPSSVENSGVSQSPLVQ
Sequence of Peroxisome proliferator-activated receptor gamma (Homo sapiens) (P37231 whole entry, looked up, the tested form may be a part): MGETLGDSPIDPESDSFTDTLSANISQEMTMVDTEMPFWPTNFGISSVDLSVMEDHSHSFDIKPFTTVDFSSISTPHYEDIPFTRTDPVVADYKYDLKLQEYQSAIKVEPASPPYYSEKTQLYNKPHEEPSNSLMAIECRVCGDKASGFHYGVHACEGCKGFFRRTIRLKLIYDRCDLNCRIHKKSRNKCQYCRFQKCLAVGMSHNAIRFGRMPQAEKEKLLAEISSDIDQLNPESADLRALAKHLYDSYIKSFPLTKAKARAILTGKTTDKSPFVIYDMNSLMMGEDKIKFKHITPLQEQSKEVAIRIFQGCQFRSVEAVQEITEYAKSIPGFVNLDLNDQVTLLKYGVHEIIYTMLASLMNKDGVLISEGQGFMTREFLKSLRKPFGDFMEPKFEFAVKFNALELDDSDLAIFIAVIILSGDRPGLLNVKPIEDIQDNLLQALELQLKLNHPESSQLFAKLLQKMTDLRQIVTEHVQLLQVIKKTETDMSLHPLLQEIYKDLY
Sequence of Nuclear respiratory factor 1 (Homo sapiens) (Q16656 whole entry, looked up): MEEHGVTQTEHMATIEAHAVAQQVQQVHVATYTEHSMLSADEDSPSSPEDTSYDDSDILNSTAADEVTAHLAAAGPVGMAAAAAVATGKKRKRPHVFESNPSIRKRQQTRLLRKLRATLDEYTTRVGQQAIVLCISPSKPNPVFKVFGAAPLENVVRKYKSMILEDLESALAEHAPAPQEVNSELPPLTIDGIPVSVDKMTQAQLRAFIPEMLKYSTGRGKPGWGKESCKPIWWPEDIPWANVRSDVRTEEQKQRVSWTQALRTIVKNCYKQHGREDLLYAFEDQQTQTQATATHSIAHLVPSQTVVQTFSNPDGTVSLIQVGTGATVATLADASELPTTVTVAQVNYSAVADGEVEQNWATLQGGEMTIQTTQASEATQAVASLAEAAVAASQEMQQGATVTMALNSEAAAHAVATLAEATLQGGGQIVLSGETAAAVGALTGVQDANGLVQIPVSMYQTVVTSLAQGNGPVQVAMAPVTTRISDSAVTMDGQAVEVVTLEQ
Sequence of Cellular tumor antigen p53 (Homo sapiens) (P04637 whole entry, looked up): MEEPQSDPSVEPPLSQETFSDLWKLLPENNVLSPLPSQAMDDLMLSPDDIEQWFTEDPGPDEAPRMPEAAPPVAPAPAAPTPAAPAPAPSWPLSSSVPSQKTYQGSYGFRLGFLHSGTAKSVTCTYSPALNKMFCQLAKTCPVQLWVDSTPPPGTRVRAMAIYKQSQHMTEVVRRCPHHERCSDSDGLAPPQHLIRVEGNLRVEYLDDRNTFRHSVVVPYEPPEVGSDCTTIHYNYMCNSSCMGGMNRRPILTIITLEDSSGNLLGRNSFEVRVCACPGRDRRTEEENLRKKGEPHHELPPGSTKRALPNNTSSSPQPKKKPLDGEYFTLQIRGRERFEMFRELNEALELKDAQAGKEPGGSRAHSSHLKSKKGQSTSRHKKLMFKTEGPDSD

N#CC(Br)(Br)C(N)=O
active: [4] 157 µM | [5] 100 µM
inactive: [1] | [2] | [3] | [6] | [7] | [8] | [9] | [10] | [11] | [12] | [13] | [14] | [15] | [16] | [17]

CCC[CH2][Sn]([Cl])([CH2]CCC)[CH2]CCC
active: [4] 0.601 µM | [5] 0.281 µM | [18] 0.771 µM | [7] 0.148 µM | [8] 0.148 µM | [9] 0.148 µM | [10] 148 nM | [12] 0.148 µM | [15] 0.148 µM | [16] 927 nM
inactive: [1] | [2] | [3] | [6] | [11]

CCNS(=O)(=O)C(F)(F)C(F)(F)C(F)(F)C(F)(F)C(F)(F)C(F)(F)C(F)(F)C(F)(F)F
inactive: [1] | [2] | [3] | [7] | [10] | [19] | [11] | [12] | [13] | [14] | [16] | [17]
active: [2] 117 µM and 61.4 µM | [3] 96.5 µM | [5] 25.7 µM and 41.5 µM and 13.3 µM | [10] 22.4 µM and 17 µM | [19] 63.9 µM and 56.2 µM | [20] 96.5 µM and 120 µM and 51.2 µM | [16] 12.7 µM and 9.73 µM

O=[N+]([O-])C(Br)(CO)CO
active: [1] 162 µM | [3] 74.6 µM | [6] 156 µM | [7] 27.1 µM | [8] 30.5 µM | [9] 31.1 µM | [10] 27700 nM | [12] 33.4 µM | [15] 5.94 µM
inactive: [2] | [4] | [5] | [19] | [13] | [20] | [17]
